Out of some 25,000 compounds screened, about 970 (3.9%) were called active. Another 8% or so got no clear call; they are omitted. How the calls were made is not given here. Many of the other results were omitted from the sample, so actives are more common in it than they were.

What all share (experiment): Primary Screen for Target Class Profiling of Small Molecule Inhibitors of Methyltransferases
For experiment [1], the target named is Catechol O-methyltransferase (Homo sapiens) (UniProt P21964). To be noted: purified enzyme, MTase-Glo SAH luminescence; activity change, negative = inhibition: at 40 µM, stronger effect = lower value; outcome: 40 uM. From the text: (§1) PI: Matthew D. Hall Ph.D. and Quinlin M. Hanson Ph.D.
Sequence of Catechol O-methyltransferase (Homo sapiens) (P21964 whole entry, looked up): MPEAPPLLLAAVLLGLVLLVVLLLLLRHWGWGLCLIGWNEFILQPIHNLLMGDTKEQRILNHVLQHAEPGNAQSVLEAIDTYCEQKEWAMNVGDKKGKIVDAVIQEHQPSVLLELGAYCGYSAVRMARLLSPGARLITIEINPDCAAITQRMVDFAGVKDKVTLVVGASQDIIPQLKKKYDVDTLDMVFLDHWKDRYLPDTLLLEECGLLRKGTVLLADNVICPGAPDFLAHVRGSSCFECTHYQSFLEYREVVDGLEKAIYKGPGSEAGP
(§2) National Center for Advancing Translational Sciences (NCATS)
(§3) National Institute of Health (NIH), Rockville, MD
(§4) Target class profiling (TCP) is a chemical biology approach amenable to investigating understudied biological targets. TCP is achieved by developing a generalizable assay platform and applying it to screen a curated set of compound libraries against representative members of a target class. Small molecule methyltransferases (SMMTase) are a subclass of methyltransferase that act on metabolites to modulate signaling pathways, metabolize xenobiotics, or balance the available methyl pool. We screened four curated libraries totaling 27,574 unique compounds against the SMMTases nicotinamide N-methyltransferase (NNMT), phenylethanolamine N-methyltransferase (PNMT), histamine N-methyltransferase (HNMT), glycine N-methyltransferase (GNMT), catechol O-methyltransferase (COMT), and guanidinoacetate N-methyltransferase (GAMT). The data generated by this TCP can be leveraged for informed tool molecule development. For example, in the associated publication we identified a chemotype of HNMT-selective inhibitors. Additionally, we identified a putative SMMTase-selective inhibitor with potential as a tool molecule for studying broader methyltransferase biology.
(§5) High-through put screening assays were developed at the National Center for Advancing Translational Science (NCATS) for the enzymes NNMT, PNMT, HNMT, GNMT, COMT, and GAMT. Enzymatic activity was measured as a function of SAM cofactor conversion using the MTase Glo kit (Promega) for all enzymes. All assays were performed in 1536-well format with substrates and SAM concentrations at KM values. Enzyme concentration and assay timing were optimized for 10-20% SAM conversion. Initial screening of 27,574 compounds was done as single-point assays using the highest compound concentration (40 uM). […] These compounds were replated in 11-point dose response and assayed against NNMT, PNMT, HNMT, GNMT, COMT, GAMT, and a counter-assay. The IC50 and efficacy (maximal response) values were determined for each dose-response curve. These values are also accounted for in the area under the curve (AUC) values.
(§6) PROTOCOL TABLE (as described by Inglese J, Shamu CE and Guy RK. 2007)
(§7) SEQUENCE No. (e.g., 1, 2, 3, etc.); […] (e.g., Cells, Incubation, Reagent, etc.); VALUE; DESCRIPTION.
(§8) 1; Reagent; 2 uL; SMMTase Enzyme (2x) in reaction buffer, columns 1- 48.
(§9) 2; Reagent; 1 uL; SAM (4x) in reaction buffer, columns 1-48.
(§10) 3; Controls; 23 nL; DMSO in column 4; sinefungin in DMSO (0 uM - 40 uM) in 7-point 1:2 dilution series (n = 2) in column 2.
(§11) 4; Compounds; 23 nL; Columns 5-48.
(§12) 5; Reagent; 1 uL; Substrate (4x) in reaction buffer, columns 2-48.
(§13) 6; Time; 20-30 min; Incubation.
(§14) 7; Reagent; 1 uL; MTase-Glo reagent (5X), columns 1-48.
(§15) 8; Time; 30 min; Incubation.
(§16) 9; Reagent; 5 uL; MTase-Glo Detection reagent, columns 1-48.
(§17) 10; Time; 30 min; Incubation, luminescence evolution.
(§18) 11; Detection; Luminescence; ViewLux uHTS Microplate Imager (PerkinElmer).
(§19) NOTES (numbers refer to Sequence numbers above)
(§20) 1, 2, 5. White Medium Binding Greiner 1536-well plates (Cat #789175-F, Greiner Bio-One, Monroe, NC); Reaction buffer: 50 mM Tris, pH 8.0, 3 mM MgCl2, 1 mM EDTA, 50 mM NaCl, 1 mM DTT, and 0.1 mg/mL BSA. Evaporation was prevented by covering assay plates with metal lids containing holes to allow gas diffusion.
(§21) 1. Six SMMTase were profiled: HNMT, GNMT, PNMT, COMT, NNMT, GAMT
(§22) 5. The corresponding substrate was used for each enzyme: HNMT - 5.3 uM Histamine; GNMT - >500 uM Glycine; PNMT - 16.2 uM Norephinephrine; COMT - 13.7 uM Norephinephrine; NNMT - 3.8 uM Nicotinamide; GAMT - 2.5 uM Guanidinoacetate.6, 8, 10. Room temperature
(§23) 6. Final reaction conditions: 10 nM COMT, 5 uM SAM, 15 uM norepinephrine, 50 mM Tris, pH 8.0, 3 mM MgCl2, 1 mM EDTA, 50 mM NaCl, 1 mM DTT, and 0.1 mg/mL BSA; refer to tables 2 and S1 for specific timing.
8. […]

The target in experiment [2] is Glycine N-methyltransferase (Homo sapiens) (UniProt Q14749). To be noted: purified enzyme, MTase-Glo SAH luminescence; measured here: GNMT inhibition; at 40 µM; stronger effect = lower value.
Sequence of Glycine N-methyltransferase (Homo sapiens) (Q14749 whole entry, looked up): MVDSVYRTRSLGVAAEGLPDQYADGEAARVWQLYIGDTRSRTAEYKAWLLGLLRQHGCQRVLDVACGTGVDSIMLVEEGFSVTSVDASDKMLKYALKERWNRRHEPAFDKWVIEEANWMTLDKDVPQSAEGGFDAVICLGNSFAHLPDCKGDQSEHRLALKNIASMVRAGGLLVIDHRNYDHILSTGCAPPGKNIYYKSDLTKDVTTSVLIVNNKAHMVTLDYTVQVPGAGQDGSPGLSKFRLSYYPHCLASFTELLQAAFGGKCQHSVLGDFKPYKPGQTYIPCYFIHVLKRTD
From the text: as §1, §2, §3, §4, §5, §6, §7, §8, §9, §10, §11, §12, §13, §14, §15, §16, §17, §18, §19, §20, §21, §22, §23
8. […]

Experiment [3] addresses Guanidinoacetate N-methyltransferase (Homo sapiens) (UniProt Q14353). To be noted: purified enzyme, MTase-Glo SAH luminescence; measured here: GAMT inhibition; at 40 µM; stronger effect = lower value.
From the text: as §1, §2, §3, §4, §5, §6, §7, §8, §9, §10, §11, §12, §13, §14, §15, §16, §17, §18, §19, §20, §21, §22, §23
8. […]

Experiment [4] has as its target Histamine N-methyltransferase (Homo sapiens) (UniProt P50135). To be noted: purified enzyme, MTase-Glo SAH luminescence; measured here: HNMT inhibition; at 40 µM; stronger effect = lower value.
From the text: as §1, §2, §3, §4, §5, §6, §7, §8, §9, §10, §11, §12, §13, §14, §15, §16, §17, §18, §19, §20, §21, §22, §23
8. […]

Experiment [5] deals with Nicotinamide N-methyltransferase (Homo sapiens) (UniProt P40261). To be noted: purified enzyme, MTase-Glo SAH luminescence; measured here: NNMT inhibition; at 40 µM; stronger effect = lower value.
Sequence of Nicotinamide N-methyltransferase (Homo sapiens) (P40261 whole entry, looked up): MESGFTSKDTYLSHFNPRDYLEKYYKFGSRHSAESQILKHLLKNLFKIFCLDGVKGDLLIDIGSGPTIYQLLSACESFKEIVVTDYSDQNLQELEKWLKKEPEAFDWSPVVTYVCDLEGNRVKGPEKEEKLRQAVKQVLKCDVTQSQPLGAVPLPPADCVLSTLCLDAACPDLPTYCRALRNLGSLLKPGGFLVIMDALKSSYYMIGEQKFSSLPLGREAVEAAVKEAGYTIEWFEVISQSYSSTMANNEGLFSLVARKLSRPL
From the text: as §1, §2, §3, §4, §5, §6, §7, §8, §9, §10, §11, §12, §13, §14, §15, §16, §17, §18, §19, §20, §21, §22, §23
8. […]

In experiment [6] the target is Phenylethanolamine N-methyltransferase (Homo sapiens) (UniProt P11086). To be noted: purified enzyme, MTase-Glo SAH luminescence; measured here: PNMT inhibition; at 40 µM; stronger effect = lower value.
Sequence of Phenylethanolamine N-methyltransferase (Homo sapiens) (P11086 whole entry, looked up): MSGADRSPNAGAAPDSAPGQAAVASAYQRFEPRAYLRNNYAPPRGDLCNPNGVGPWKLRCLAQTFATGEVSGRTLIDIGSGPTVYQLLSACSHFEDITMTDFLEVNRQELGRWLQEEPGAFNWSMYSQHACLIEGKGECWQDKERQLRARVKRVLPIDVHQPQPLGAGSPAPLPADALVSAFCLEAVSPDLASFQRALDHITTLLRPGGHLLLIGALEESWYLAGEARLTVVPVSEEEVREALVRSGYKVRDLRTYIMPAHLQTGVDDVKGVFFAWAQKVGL
From the text: as §1, §2, §3, §4, §5, §6, §7, §8, §9, §10, §11, §12, §13, §14, §15, §16, §17, §18, §19, §20, §21, §22, §23
8. […]
On the % scale 0 is the no-effect control and ±100 the full control effect.

Sequence of Histamine N-methyltransferase (Homo sapiens) (P50135 whole entry, looked up): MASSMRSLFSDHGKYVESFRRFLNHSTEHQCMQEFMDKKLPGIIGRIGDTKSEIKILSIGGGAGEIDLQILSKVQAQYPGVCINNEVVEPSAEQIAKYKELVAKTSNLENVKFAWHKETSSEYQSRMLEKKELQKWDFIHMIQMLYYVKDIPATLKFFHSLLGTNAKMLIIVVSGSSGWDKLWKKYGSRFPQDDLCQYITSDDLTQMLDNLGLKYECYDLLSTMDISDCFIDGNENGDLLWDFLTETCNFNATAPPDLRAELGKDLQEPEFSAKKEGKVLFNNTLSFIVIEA

Consider `CCN(CC)CCCCNc1ncc2cc(-c3c(Cl)cccc3Cl)c(NC(=O)NC(C)(C)C)nc2n1`, for which the activity change, negative = inhibition was -1.2% (active) in experiment [1]; -7.18% in experiment [2]; 10.6% in experiment [3]; -54.9% in experiment [4]; -20.4% in experiment [5]; 0.23% in experiment [6].
In the case of `COc1cc2c(cc1O)NC(=O)CC2c1cn[nH]c1-c1cc(C)ccc1C` (stereo not drawn), the activity change, negative = inhibition in experiment [1] was -43% (active); in experiment [2], -48.4%; in experiment [3] it was -38.7%; in experiment [4], -60.8%; in experiment [5], -38.3%; in experiment [6] it was -13.5%.
Turning to `COc1cc(O)c(C(=O)CCc2ccc(O)cc2)c(O[C@@H]2O[C@H](CO)[C@@H](O)[C@H](O)[C@H]2O)c1`, the activity change, negative = inhibition in experiment [1] was -58.4% (active); in experiment [2] it was -3.53%; in experiment [3], -12.8%; in experiment [4], 2.69%; in experiment [5], -20.7%; in experiment [6], -1.39%.
Consider `CCNc1ccnc(N2C[C@H]3CN(C(=O)N(C)C)C[C@@]3(C(=O)O)C2)n1`, for which the activity change, negative = inhibition is 1.84% (inactive) in experiment [1]; 0.021% in experiment [2]; 1.18% in experiment [3]; 0.65% in experiment [4]; 1.12% in experiment [5]; -1% in experiment [6].
Turning to `CCOc1ccc(CNC(=O)c2ncn3c2C(=O)N(C2CC2)C(C)(C(=O)NCc2ccccc2Cl)C3)cc1` (stereo not drawn), the activity change, negative = inhibition in experiment [1] was 11.3% (inactive); in experiment [2], 1.47%; in experiment [3], 2.43%; in experiment [4], 7.45%; in experiment [5], 1.94%; in experiment [6], 7.97%.
On to `O=C(NCc1ccc2c(c1)OCO2)c1sc(=S)n2c1[nH]c(=O)c1ccccc12`, for which the activity change, negative = inhibition is -20.2% (active) in experiment [1]; -52.7% in experiment [2]; 0% in experiment [3]; -2.67% in experiment [4]; -35.9% in experiment [5]; -28.2% in experiment [6].
For `CCCS(=O)(=O)N1CCCC(Cc2noc(-c3cnccn3)n2)C1` (stereo not drawn), the activity change, negative = inhibition in experiment [1] is -2.88% (inactive); in experiment [2], -4%; in experiment [3], -4.91%; in experiment [4] it was -0.21%; in experiment [5] it was -5.94%; in experiment [6], -4.02%.
`COCCn1c2c(c(=O)n1-c1ccccc1)CCN(Cc1cccc(C#N)c1)C2`: the activity change, negative = inhibition is -2.46% (inactive) in experiment [1]; -6.45% in experiment [2]; -6.81% in experiment [3]; -9.66% in experiment [4]; -7.68% in experiment [5]; -4.57% in experiment [6].
Regarding `CSc1cccc(CN(C)Cc2cc3n(n2)CCNC3)c1`, the activity change, negative = inhibition in experiment [1] was -0.225% (inactive); in experiment [2], -1.46%; in experiment [3], -2.55%; in experiment [4] it was -2.05%; in experiment [5], -2.62%; in experiment [6], -8.63%.
As to `CCOc1ccc(NC(=O)N2Cc3c(sc4c3CCCC4)-n3cccc3C2c2ccc(C)cc2)cc1` (stereo not drawn), the activity change, negative = inhibition in experiment [1] is -4.77% (inactive); in experiment [2] it was -7.14%; in experiment [3], -5.05%; in experiment [4], -0.466%; in experiment [5], -12.8%; in experiment [6], -3.68%.
With `COc1cccc(S(=O)(=O)N2CCC([C@H]3[C@@H](OC)C(=O)N3C(C)C)CC2)c1`, the activity change, negative = inhibition was -16.7% (inactive) in experiment [1]; -11% in experiment [2]; -0.234% in experiment [3]; -8.83% in experiment [4]; -11.7% in experiment [5]; -7.58% in experiment [6].
For `Cc1cnc(C2CCC2)n1C1CCN(C(=O)CCC2CCCC2)CC1`, the activity change, negative = inhibition was -0.614% (active) in experiment [1]; -2.95% in experiment [2]; 3.19% in experiment [3]; -52.2% in experiment [4]; -10.2% in experiment [5]; 12.5% in experiment [6].
As to `COC(=O)CCc1cc2ccoc2c(OC)c1O[C@@H]1O[C@H](CO)[C@@H](O)[C@H](O)[C@H]1O`, the activity change, negative = inhibition in experiment [1] was 2.02% (inactive); in experiment [2] it was 2.54%; in experiment [3], 4.92%; in experiment [4], 10.2%; in experiment [5] it was -6.92%; in experiment [6], 6.11%.

For the origin of these results see PubChem BioAssay AID1745853 (National Center for Advancing Translational Sciences (NCATS), 2022).
